This passage reports Potency results from PubChem BioAssay AID1458 (National Center for Advancing Translational Sciences (NCATS), 2008).

Screen size: about 210,000 compounds; about 5,900 (2.8%) were called active. About 5% were inconclusive and are not listed. Calls come from the whole dose curve; as a rule, active = well fitted activation curve with a large enough effect; inconclusive = small, poorly fitted or top-dose-only effect; inactive = no such curve, though single readings can be large or run the other way. The list comes from a sample in which actives are over-represented; it also holds similar structures and randomly drawn compounds. Entries that show only a call come without a potency.
Potency is the fitted concentration of half-maximal effect.

This assay can be described thus: qHTS Assay for Enhancers of SMN2 Splice Variant Expression. Note: nearly all actives have a fitted effect of over 55% in size. To be noted: HEK293 SMN2-luciferase splicing reporter, luminescence, 30-36 h; series mostly up to 46.1 µM. Summed up: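 HEK293 cells carry an SMN2 […]–luciferase reporter in which exon 7 inclusion puts luciferase in frame. Cells were plated 10-12 h before compound addition, then incubated 30-36 h at 37C. ONE-Glo luminescence was read; sodium butyrate at 4.5 mM final served as control.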
As for `CCC(=O)N1CCc2cc(S(=O)(=O)NC(Cc3ccccc3)C(=O)NCc3ccccc3)ccc21` (stereo unspecified), the Potency entry is “inactive”.
Turning to `CCC(=O)N1CCc2cc(S(=O)(=O)CCC(=O)N3CCN(c4ccccc4F)CC3)ccc21`, the Potency entry was “inactive”.
With `CC1CCN(C(=O)Cn2c(=O)n(-c3ccc(Cl)cc3)c(=O)c3c4c(sc32)CCC4)CC1`, the Potency result is “inactive”.
For `Cc1cnc(NC(=O)CSc2c(Cl)cccc2Cl)s1`, the Potency entry is “inactive”.
Consider `COc1cc(OC)cc(-c2nc(=S)n3ccsc3n2)c1`, for which the Potency result was “inactive”.
Consider `CSc1ccc(/C=N/NC(=O)c2cccc(Cl)c2)cc1`, for which the Potency was 10 µM (active).
`COc1ccc(S(=O)(=O)NCCc2cc3ccc(C)c(C)c3[nH]c2=O)cc1`: the Potency result was “inactive”.
For the molecule `Cc1ccc(C(=O)OCc2nc(N)nc(Nc3ccccc3C)n2)cc1`, the Potency result was “inactive”.
With `COc1ccc(C2=NC3(CCCCC3)N(CC(=O)Nc3ccc(C(C)C)cc3)C2=O)cc1`, the Potency result was “inactive”.
`Fc1ccc2nc(Nc3nc4c(s3)CCCC4)sc2c1`: the Potency was 14.1 µM (active).
`CC(C)c1ccc(NC(=O)NC2CCCCC2)cc1`: the Potency is 11.2 µM (active).
For the molecule `O=C(Nc1ccc2c(c1)OCCO2)C(c1ccc(F)cc1)N1CCCCC1` (stereo unspecified), the Potency entry was “inactive”.
Then `Cn1c(=O)n(C)c2cc(C(=O)Nc3ccc4c(c3)OCO4)ccc21`, with 11.2 µM (active); and `COc1ccc(N(C)C(=O)C2CCN(S(=O)(=O)c3cc(Br)cc4c3N(C(C)=O)CC4)CC2)cc1`, with “inactive”.
In the case of `COc1cccc(-c2nc(S(=O)(=O)c3ccc(C)cc3)c(NCc3ccccc3)o2)c1`, the Potency result is “inactive”.
Turning to `COC(=O)c1cn(CC(=O)NCc2cccs2)c2ccccc12`, the Potency is 22.4 µM (active).
Then `CCn1cc(C(=O)N(C)Cc2ccccc2)c(=O)c2cc(S(=O)(=O)N3CCCCCC3)ccc21`, with “inactive”.
In the case of `O=c1cc(COc2cccc(C(F)(F)F)c2)nc2sc3c(n12)CCCC3`, the Potency entry is “inactive”.
Then `CCS(=O)(=O)c1ccc2oc(SCC(=O)N3c4ccccc4CC3C)nc2c1` (stereo unspecified), with “inactive”; and `Cc1ccc(Nc2nnc(SCC(=O)c3cc4ccccc4o3)s2)cc1C`, with 12.6 µM (active); and `O=C(Nc1cccc(NC(=O)c2ccco2)c1)c1cnccn1`, with “inactive”.
Regarding `CCN(CC)CCNC(=O)Cn1ncc2c3ccccc3n(Cc3ccccc3C)c2c1=O`, the Potency entry was “inactive”.
As for `CC(C)(C)c1ccc(/C=C/C(=O)NC2CCS(=O)(=O)C2)cc1` (stereo unspecified), the Potency result is “inactive”.
Regarding `CCc1nn(CCCC(=O)NCc2ccccc2OC)c(=O)c2cc3occc3n12`, the Potency result was “inactive”.
As to `CCCC(=O)Nc1ccc(NC(=O)c2sc3ccccc3c2Cl)cc1`, the Potency result is “inactive”.
Take `COc1cc(Cl)c(C)cc1NC(=O)CCc1nc2cccnc2n1Cc1cccs1`: the Potency entry is “inactive”.
Take `COc1ccc(C(=O)/C=C/Nc2ccccn2)cc1`: the Potency was 1.41 µM (active).
As for `CCS(=O)(=O)n1nc(-c2ccccc2)nc1SCc1ccccc1`, the Potency was 22.4 µM (active).
Then `O=C(Cn1c(=O)n(-c2ccc(F)cc2)c(=O)c2sccc21)Nc1cccc(C(F)(F)F)c1`, with “inactive”.
As for `O=C(/C=C/c1ccc(Cl)cc1)Nc1ccc(S(=O)(=O)Nc2ncccn2)cc1`, the Potency entry is “inactive”.
For `COc1ccc(NC(=O)c2ccco2)cc1NC(=O)c1ccc(C#N)cc1F`, the Potency entry was “inactive”.
Consider `CCC(=O)N1CCc2cc(S(=O)(=O)NC(Cc3ccccc3)C(=O)NCc3ccc(C)cc3)ccc21` (stereo unspecified), for which the Potency entry is “inactive”.
For `Cc1ccccc1NC(=O)Cn1c(=O)n(CCc2ccccc2)c(=O)c2ccccc21`, the Potency result was “inactive”.
Then `CCCOC(=O)Nc1ccccc1C(N)=O`, with “inactive”; and `O=c1cc(CSc2ccc(Cl)cc2)nc(N2CCOCC2)[nH]1`, with “inactive”.
Take `CCCCN1C(=O)c2[nH]nc(-c3ccccc3O)c2C1c1cccc(OCc2ccccc2)c1` (stereo unspecified): the Potency result is “inactive”.
Take `O=C(Nc1ccc(Oc2ccccc2)cc1)c1ccco1`: the Potency is 15.8 µM (active).
Then `COc1ccc(CNc2nc(-c3ccccc3)nn2C(=O)c2ccccc2OC)cc1`, with “inactive”; and `CCCn1c(C)cc(/C=C(\C#N)C(=O)OCC(=O)Nc2cc(OC)c(OC)c(OC)c2)c1C`, with 14.1 µM (active).
Take `Cc1nc2cc(NC(=O)NCc3ccccc3)ccc2o1`: the Potency result was “inactive”.
Take `N#Cc1c(NC(=O)C2CCCO2)sc2c1CCCCC2` (stereo unspecified): the Potency is 6.31 µM (active).
Take `COc1ccc(CCNC(=O)CCCn2c(=O)c3ccccc3n(Cc3ccc(C)cc3)c2=O)cc1OC`: the Potency result was “inactive”.
As to `CCOC(=O)C1=C(c2ccccc2)Nc2ncnn2C1c1ccc(Cl)cc1` (stereo unspecified), the Potency result is “inactive”.
Consider `O=C(Nc1cccc([N+](=O)[O-])c1)c1ccc2c(c1)OCO2`, for which the Potency result is “inactive”.
Consider `COc1ccc(-c2noc(-c3cccc(OC)c3OC)n2)cc1OC`, for which the Potency was 12.6 µM (active).
Take `COc1ccccc1CNc1ncnc2ccc(-c3c(C)noc3C)cc12`: the Potency was 10 µM (active).
Consider `CC(C)CC(=O)NC(=S)Nc1cc(C(=O)O)ccc1Cl`, for which the Potency entry is “inactive”.
Turning to `CCOc1ccc(CNC(=O)C2CCN(c3nnc(-n4cccc4CNc4ccc(C)cc4)s3)CC2)cc1OC`, the Potency entry is “inactive”.
`CCOc1ccc(CNC(=O)c2cccc(Nc3nc4ccccc4n4nnnc34)c2)cc1OC`: the Potency result is “inactive”.
Turning to `CCCCCn1c(CCCNC(=O)c2ccccc2OC)nc2ccccc21`, the Potency result was “inactive”.
For the molecule `Cc1ccc(-c2nn(CCC(=O)Nc3ccc(OC(F)(F)F)cc3)c(=O)c3ccccc23)cc1`, the Potency result is “inactive”.
Regarding `CCCc1nnc(NC(=O)c2cc(OC)cc(OC)c2)s1`, the Potency entry is “inactive”.
As to `O=C(CS(=O)(=O)Cc1ccccc1)NCC1CCCO1` (stereo unspecified), the Potency entry is “inactive”.
As for `COc1ccc(-c2nc3ccccc3s2)cc1NC(=O)COc1ccccc1C`, the Potency entry was “inactive”.
`CCCCCCn1nnc2sc(-c3ccccc3)cc2c1=O`: the Potency result was “inactive”.
Take `CCCOc1ccccc1-c1nc(SCCC(=O)O)n[nH]1`: the Potency is 7.08 µM (active).
Turning to `CC(=O)c1cccc(NC(=O)N2CCCC2C(=O)NCCc2ccccc2)c1` (stereo unspecified), the Potency entry is “inactive”.
Then `CCOc1cccc(NC(=O)CSc2ncc(-c3ccc(Cl)cc3)[nH]2)c1`, with “inactive”.
Then `Cc1ccc(-c2csc(NC(=O)Cc3cccs3)n2)cc1C`, with “inactive”; and `C=CCNc1cnn(-c2ccc(C)cc2)c(=O)c1Cl`, with 11.2 µM (active); and `Cc1ccc2cc3cc(C(=O)N4CCCCCC4)oc3nc2c1`, with 5.01 µM (active).
Regarding `O=C(O)c1ccc(NC(=O)C2CCCCC2)cc1`, the Potency result is “inactive”.
In the case of `CCOc1ccc(/C=N/Nc2nncc(-c3ccccc3)n2)cc1OC`, the Potency result was “inactive”.
Take `CCCN1CCN(CCCNC(=O)CN2C(=O)COc3ccccc32)CC1`: the Potency entry was “inactive”.
As to `CCCCSc1nnc(-c2ccc(C)cc2)o1`, the Potency is 11.2 µM (active).
Regarding `O=C(CCn1c(=O)c2sccc2n(Cc2ccc(F)cc2)c1=O)NCc1ccc2c(c1)OCO2`, the Potency result was “inactive”.
For the molecule `CCOc1ccccc1NC(=O)Cn1c(=O)n(-c2cccc(C)c2)c(=O)c2c1c1cc(OC)ccc1n2C`, the Potency entry is “inactive”.
Then `CCOC(=O)c1nnn(CC(=O)NC(=O)Nc2ccccc2F)c1C(=O)OCC`, with “inactive”.
Then `Cc1nc2nc(NCc3cccc(Br)c3)[nH]n2c(=O)c1Cc1ccccc1`, with “inactive”.
With `CCn1cc(C(=O)N2CCN(c3cc(C)ccc3C)CC2)c(=O)c2cc(S(=O)(=O)N(C)C3CCCCC3)ccc21`, the Potency result was “inactive”.
Then `O=C(/C=C\c1cn(-c2ccccc2)nc1-c1cccs1)N1CCOCC1`, with “inactive”.
